# Inconclusive results are not listed. Where a call stands in place of a potency, no number is given. Active and inactive are the calls of the source. Calls follow the shape of the dose curve; as a rule, active = well fitted curve in the direction sought with a large enough effect; inconclusive = small, poorly fitted or top-dose-only effect, or another doubt; inactive = no such curve, though single readings can be large or run the other way.
# Target: Caspase-1 (Homo sapiens) (UniProt P29466)
# Test: Concentration-Response Counterscreen for Tau: Redox Active Inhibitors of Caspase-1
# Conditions: purified caspase-1, Ac-WEHD-AFC fluorescence kinetic; series mostly up to 40.6 µM
# Description: NIH Molecular Libraries Probe Production Network [MLPCN] NIH Chemical Genomics Center [NCGC] MLPCN Grant: X01 MH083262-01 Assay Provider: Carlo Ballatore, University of Pennsylvania NCGC Assay Overview: The microtubule-associated protein tau is an abundant protein in the axons of neurons that stabilizes microtubules. With its ability to modulate microtubule dynamics, tau contributes directly or indirectly, to key structural and regulatory cellular functions. Particularly important is the influence tau exerts on axonal transport, which allows signaling molecules, trophic factors and other essential cellular constituents to travel along the axons. Under pathological conditions, tau becomes sequestered into insoluble aggregates called neurofibrillary tangles. This phenomenon is believed to have pathological consequences by promoting axonal transport deficits that ultimately lead to synaptic dysfunction and neuronal loss. To examine the selectivity of tau fibrillization inhibitors, compounds were tested in an in vitro assay for caspase-1 activity. This assay is a counterscreen for tau fibrillization inhibitors to identify non-specific oxidizing agents; an active site cysteine in caspase-1 must remain in a reduced state and the enzyme is inactivated by oxidative compounds. Caspase-1 activity was monitored using a profluorescent substrate that upon enzymatic cleavage yields a fluorescent probe that is detectable at 405 nm excitation and 525 nm emission. Scheer, J. M., Wells, J. A., and Romanowski, M. J. (2005) Protein Expression and Purification 41, 148-153.
# NCGC Assay Protocol Summary: Caspase-1, kindly provided by Dr. James Wells (University of California, San Francisco), was purified and assayed at 100 nM in buffer containing 50 mM HEPES pH 7.5, 50 mM KCl, 200 mM NaCl, and 0.1% CHAPS. Caspase-1 was dispensed at 3 uL/well into black solid 1536-well plates and incubated 5 min with various concentrations of test compound, with subsequent addition of 1 ul/well Ac-WEHD-AFC substrate (20 uM final concentration). Within 1 minute of substrate addition, fluorescence intensity (405 nm excitation and 525 nm emission) was measured on a ViewLux (PerkinElmer) every 30 s for 10 min. The first 3 minutes of fluorescence values were linear and used to calculate the slope of substrate conversion as a measure of enzyme activity.
# Sequence of Caspase-1 (Homo sapiens) (P29466 whole entry, looked up): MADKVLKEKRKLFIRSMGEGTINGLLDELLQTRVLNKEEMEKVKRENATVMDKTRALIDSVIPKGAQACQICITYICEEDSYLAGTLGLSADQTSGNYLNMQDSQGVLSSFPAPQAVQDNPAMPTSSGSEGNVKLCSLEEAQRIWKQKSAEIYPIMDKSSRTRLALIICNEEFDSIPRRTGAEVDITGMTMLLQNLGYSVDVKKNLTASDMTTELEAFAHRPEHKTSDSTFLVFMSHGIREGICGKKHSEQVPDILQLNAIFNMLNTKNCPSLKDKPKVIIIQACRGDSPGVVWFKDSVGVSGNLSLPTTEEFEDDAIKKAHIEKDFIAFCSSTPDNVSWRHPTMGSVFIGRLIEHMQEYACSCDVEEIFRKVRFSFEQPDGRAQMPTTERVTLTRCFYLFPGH
row,Compound,Potency
1,CCOC(=O)c1nn(-c2ccccc2)c(=O)c2c(N)sc(C)c12,inactive
2,CCOC(=O)c1nn(-c2ccccc2F)c(=O)c2c(N)scc12,inactive
3,CCOC(=O)c1nn(-c2ccc(C)c(C)c2)c(=O)c2c(N)scc12,inactive
4,CCOC(=O)c1nn(-c2cccc(C(F)(F)F)c2)c(=O)c2c(N)scc12,inactive
5,Nc1nn(-c2ccccc2)c(=O)c2c(N)scc12,inactive
6,CCOC(=O)c1ccc(-n2nc(C(=O)OCC)c3csc(N)c3c2=O)cc1,inactive
7,CCOC(=O)c1nn(-c2ccc(C)cc2)c(=O)c2c(N)scc12,inactive
8,CCOC(=O)c1nn(-c2ccc(F)cc2)c(=O)c2c(N)scc12,inactive
9,CCOC(=O)c1nn(-c2ccccc2)c(=O)c2c(NC(C)=O)scc12,inactive
10,CCOC(=O)c1nn(-c2ccccc2)c(=O)c2c(NC(=O)c3ccccc3)scc12,inactive
11,CCOC(=O)c1nn(-c2ccccc2)c(=O)c2c(N)scc12,inactive
12,Nc1scc2c(C(=O)O)nn(-c3ccccc3)c(=O)c12,inactive
13,CC(=O)Nc1sc(C)c2cnn(-c3ccccc3)c(=O)c12,inactive
14,Nc1scc2c(C(=O)N3CCOCC3)nn(-c3ccccc3)c(=O)c12,inactive
15,COc1ncc(-c2ccccc2)cc1N,15.8 µM (active)
16,Nc1cc(-c2ccccc2)c[nH]c1=O,7.94 µM (active)
17,Nc1scc2c(CO)nn(-c3ccccc3)c(=O)c12,inactive
18,CCOC(=O)c1nn(-c2ccc(Cl)c(Cl)c2)c(=O)c2c(N)scc12,inactive
19,CCOC(=O)c1nn(-c2ccc(OC)cc2)c(=O)c2c(N)scc12,inactive

# From PubChem BioAssay AID1711 (National Center for Advancing Translational Sciences (NCATS), 2009)
